Shown are actives, neighbours in structure and some others; about 7.4% of the full set was active somewhere.
ELG1 genotoxic: qHTS screen for small molecules that induce genotoxicity in human embryonic kidney (HEK293T) cells expressing luciferase-tagged ELG1 | Potency, µM (highest dose often 46 µM), actives largely listed as activators | HEK293T ELG1-luciferase reporter, luminescence, 16 h | AID 504466, 2011 | hit rate 1.3% among 330,000; note: nearly all actives have a fitted effect of over 60% in size
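Genotoxicity was scored as increased ELG1-luciferase reporter signal, measured by ONE-Glo luminescence (30 min, room temperature). Compound or vehicle exposure of the HEK293T reporter cells lasted 16 hr at 37°C.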
Rab9 promoter act: qHTS Assay for Rab9 Promoter Activators; Huh7 Rab9 promoter-luciferase reporter, luminescence, 24 h; hit rate 2.8% among 320,000; Potency, µM (series often up to 9.22 µM), most hits filed as activators; note: nearly all actives have a fitted effect of over 60% in size
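Stable Rab9-luc Huh7, 1500 cells/well, 2 h settle; cmpd in DMSO, 24 h, 37 °C/5% CO2; luciferase reagent 10 min RT; luminescence.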
NPC1 prom act: qHTS Assay for NPC1 Promoter Activators; Huh7 NPC1 promoter luciferase reporter, 24 h; Potency, µM (doses to about 9.22 µM), usual class: activators; hit rate 2.4% among 320,000; note: nearly all actives have a fitted effect of over 60% in size
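Luminescence from an NPC1 promoter-driven luciferase reporter in stably transfected Huh7 cells was measured after 24 h compound treatment at 37 °C, followed by 10 min ambient incubation with luciferase detection reagent.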
FLuc counter: qHTS profiling assay for firefly luciferase inhibitor/activator using purifed enzyme and Km concentrations of substrates (counterscreen for miR-21 project) | hit rate 6.9% among 360,000 | purified FLuc, Km substrates, luminescence inhibition | Potency, µM (titrated, usually from 57.5 µM), usual class: inhibitors | AID 588342, 2011; note: nearly all actives have a fitted effect of over 55% in size
Target sequence (P08659 whole entry, looked up): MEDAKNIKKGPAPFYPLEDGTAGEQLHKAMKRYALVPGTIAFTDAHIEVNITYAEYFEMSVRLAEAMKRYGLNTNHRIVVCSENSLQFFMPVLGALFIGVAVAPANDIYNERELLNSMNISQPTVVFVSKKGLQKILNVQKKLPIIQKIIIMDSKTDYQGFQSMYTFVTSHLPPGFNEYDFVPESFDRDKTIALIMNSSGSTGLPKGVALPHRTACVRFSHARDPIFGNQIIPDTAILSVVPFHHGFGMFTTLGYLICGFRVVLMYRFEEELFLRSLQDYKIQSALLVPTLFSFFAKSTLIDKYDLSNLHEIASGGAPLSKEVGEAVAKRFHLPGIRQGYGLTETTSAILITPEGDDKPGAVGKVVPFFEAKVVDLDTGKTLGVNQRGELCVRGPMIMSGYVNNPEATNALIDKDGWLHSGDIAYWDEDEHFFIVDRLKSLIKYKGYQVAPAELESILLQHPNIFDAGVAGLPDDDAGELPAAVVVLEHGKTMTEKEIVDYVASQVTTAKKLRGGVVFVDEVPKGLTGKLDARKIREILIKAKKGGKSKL
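Biochemical qHTS of compounds, final roughly 60 µM downward over six points, against 10 nM purified firefly luciferase using Km concentrations of substrates (10 uM D-luciferin, 10 uM ATP) in Tris acetate pH 7.5 buffer; luminescence output.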
SMN2 splice up: qHTS Assay for Enhancers of SMN2 Splice Variant Expression | hit rate 2.8% among 210,000 | HEK293 SMN2-luciferase splicing reporter, luminescence, 30-36 h | Potency, µM (top dose mostly 46.1 µM), most hits filed as activators; note: nearly all actives have a fitted effect of over 55% in size
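HEK293 cells carry an SMN2 minigene-luciferase reporter in which exon 7 inclusion puts luciferase in frame. Cells were seeded at 2000 cells/well, attached for 10-12 hours, then exposed to compounds for 30-36 hours at 37C before ONE-Glo luminescence.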
KinaseGlo FLuc: Counterscreen for Luciferase (Kinase-Glo TM) Inhibition | Luciferin 4-monooxygenase (Photuris pensylvanica), Q27757 | Potency, µM (highest dose often 38.3 µM), usual class: inhibitors | AID 1379, 2008 | Kinase-Glo luciferase, ATP luminescence, 8 min | hit rate 0.28% among 200,000; note: nearly all actives have a fitted effect of over 60% in size
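Recombinant Kinase-Glo luciferase, 10 uM ATP (linear range), luciferin; imidazole pH 7.2 / KCl / MgCl2 / Tween / BSA buffer; 8 min RT; luminescence.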
Hits are given with their value; i = inactive; ? = inconclusive; nt = no result shown; [ ] = another dose, or the depositor's remark. Calls come from the whole dose curve; as a rule, active = well fitted curve in the direction sought with a large enough effect; inconclusive = small, poorly fitted or top-dose-only effect, or another doubt; inactive = no such curve, though single readings can be large; an effect the other way counts as inactive or inconclusive.

SMILES | ELG1 genotoxic | Rab9 promoter act | NPC1 prom act | FLuc counter | SMN2 splice up | KinaseGlo FLuc
CC#CCN1c2ccccc2[C@]23C[C@@H](C(=O)OC)N(S(=O)(=O)c4cccs4)C2=NC(C(=O)OC)=C(C(=O)OC)[C@H]13 | nt | nt | nt | nt | i[9.22 µM] | i[7.66 µM]
CO/N=C/c1ccc(N2CCCC2)c([N+](=O)[O-])c1 | i | i | i | 17µM | i | i
Cc1ccc(/C=N/NC(=O)c2ccc(-n3cnnn3)cc2)cc1 | i | i | i | i | nt | nt
CCOC(=O)N1CCC(=NNC(=O)c2cc3ccccc3cc2O)CC1 | i | i | i | ? | i | i
c1csc(-c2nnc(NC3CCCCC3)c3ccccc23)c1 | i | i | i | 12µM | i | i
CCOc1ccc(/C=N/Nc2cc(C)nc(N3CCOCC3)n2)cc1 | i | i | i | 1.3µM | nt | nt
CCn1nc(C(=O)Nc2ccc(S(=O)(=O)Nc3ncccn3)cc2)c2ccccc2c1=O | i | i | i | i | i | i
CCCn1c(C)cc(C(=O)CN2C(=O)c3cccc(N)c3C2=O)c1C | ? | 3.2µM | 2.8µM | 2.7µM | ? | i
COc1cc(/C=C/c2ccc3cccc([N+](=O)[O-])c3n2)ccc1OCC(=O)O | i | i | i | 1.9µM | i | i
Cc1ccc(C)c(OCC(=O)O/N=C(\N)c2ccccn2)c1 | ? | ? | 3.2µM | 17µM | ? | i
Cc1ccc(CCCC(=O)O)cc1C | nt | nt | nt | nt | i[9.22 µM] | i[7.66 µM]
O=C(O)c1ccccc1C(=O)Nc1nc(-c2ccc3ccccc3c2)cs1 | i | ? | i | 17µM | nt | nt
CC(=O)Nc1cccc(NC(=O)CSc2cn(CC(=O)N(C(C)C)C(C)C)c3ccccc23)c1 | nt | nt | nt | i | nt | nt
O=C(NC12CC3CC(CC(C3)C1)C2)c1ccc(COc2ccc(Cl)cc2[N+](=O)[O-])o1 | i | i | i | i | i | i
Cc1ccc(C(=O)c2cn(Cc3ccccc3)c3nc(C)ccc3c2=O)cc1 | nt | nt | nt | i | i | nt
CC(=O)c1cccc(Nc2nc(-c3sc(C)nc3C)cs2)c1 | i | i | i | ? | nt | nt
CCCC1CCC(c2nc(-c3cccnc3)no2)CC1 (stereo not given) | i | ? | i | 23.9µM | i | i
Nc1ccc(-c2nc3ccccc3s2)cn1 | 9.2µM | 1.6µM | 1.3µM | 4.8µM | nt | nt
COc1cccc(C(=O)Nc2ccc3ccccc3c2)c1 | ? | 0.79µM | 3.2µM | 0.48µM | nt | nt
CN(C(=O)c1ccccc1C(=O)OCC(=O)c1ccccc1)c1ccccc1 | i | i | i | ? | nt | nt
CCCC(CCC)C(=O)NC1CC(=O)N(c2ccc3c(c2)OCCO3)C1 (stereo not given) | nt | nt | nt | i | nt | nt
O=C(NCCc1ccccc1)c1cnc2ccccc2n1 | ? | 1.4µM | 3.5µM | 8.5µM | nt | nt
COc1ccc(-c2csc(NC(=O)c3c(C)noc3C)n2)cc1F | i | i | i | ? | nt | nt
Cc1nn(C(C)C(=O)NCC2CCCO2)c(=O)c2c1sc1ccccc12 (stereo not given) | i | i | i | i | nt | nt
COc1cccc(CNC(=O)CNS(=O)(=O)c2ccc3nc(C)sc3c2)c1 | nt | nt | nt | i | i | nt
SMILES | ELG1 genotoxic | Rab9 promoter act | NPC1 prom act | FLuc counter | SMN2 splice up | KinaseGlo FLuc
CCCC(=O)N=C1SC2CS(=O)(=O)CC2N1c1ccc(-c2nc3ccc(C)cc3s2)cc1 (stereo not given) | 20.6µM | 3.98µM | 3.55µM | 5.36µM | nt | nt
Cc1n(CC(=O)c2ccc(F)cc2)c2ccccc2[n+]1C | i | i | i | i | i | i
O=C(CCCCCN1C(=O)c2cccc3cccc(c23)C1=O)NC1CCS(=O)(=O)C1 (stereo not given) | i | i | i | 15.1µM | nt | nt
COc1cccc2cc(-c3csc(NC(=O)CCC(=O)NCCCN4CCC(C)CC4)n3)c(=O)oc12 | ? | 0.71µM | 1.4µM | 9.5µM | nt | nt
CC(=O)N1CCCN(C(=O)c2cc(COc3c(F)cccc3F)on2)CC1 | i | i | i | i | nt | nt
CN(C)S(=O)(=O)N1CCc2ccc(NC(=O)c3ccc(C(F)(F)F)cc3)cc2C1 | i | i | i | 4.8µM | nt | nt
Cc1cccc(NC(=O)c2c(O)c3ccccc3[nH]c2=O)c1 | ? | 0.71µM | 1.6µM | ? | nt | nt
COc1ccc(/C=N/NC(=O)c2sccc2OCc2ccc(F)cc2)cc1OC | i | i | i | 13µM | i | i
Cc1cc(C)cc(OCC(=O)NC(Cc2c[nH]c3ccccc23)C(=O)O)c1 (stereo not given) | nt | nt | nt | ? | i | nt
CCc1cc(C(=O)NNC(=S)NCc2ccccc2)cs1 | i | i | i | i | i | i
Nc1nc(N)c(N=Nc2ccc(C(=O)O)c(O)c2)c(N)n1 | nt | nt | nt | nt | i[9.22 µM] | i[7.66 µM]
Cc1ccc2c(c1)-c1cc(C)nn1C(c1cc(Br)ccc1O)N2 (stereo not given) | nt | nt | nt | i | i | nt
CC(C)S(=O)(=O)c1csc(C(=O)Nc2ccc(F)cc2)c1N | 2.9µM | 0.56µM | 0.56µM | 6µM | nt | nt
Cc1cc2oc(C(=O)Nc3cccnc3)c(C)c2cc1C | 13µM | ? | ? | ? | i | i
COc1ccc(Cn2cccc(NC(=O)Nc3cccc(OC)c3)c2=O)cc1 | i | i | i | 21µM | nt | nt
O=C(Nc1ccc(F)c(Cl)c1)c1ccc2c(=O)n3c(nc2c1)CCCCC3 | i | 1.8µM | 3.2µM | 6.7µM | nt | nt
COC(=O)CNC(=O)C1(CC(C)C)C=CCN1C(C)=O (stereo not given) | nt | nt | nt | nt | 12.6µM | i
CCOC(=O)c1c(C)[nH]c(N=Nc2cccc(OC)c2)c1C | ? | 1.12µM | 1.78µM | 1.69µM | 14.1µM | i
Cc1ccn2cc(C(=O)Nc3ccccc3N3CCOCC3)nc2c1 | i | i | i | 15.1µM | i | i
CCc1nc2oc3cc(OC)ccc3c(=O)c2c(=O)n1-c1ccccc1 | ? | ? | ? | i | 25µM | i
C[C@@H]1CCC2[C@](C)(CO)[C@@H](O)CC[C@]2(C)[C@]12CCC(CO)(CCO)O2 (stereo not given in full) | nt | nt | nt | nt | i | i
Nc1[nH]ncc1N=Nc1ccc(Cl)cc1 | 18µM | ? | i | 13µM | i | i
CCSc1nnc2c(n1)OC(CC)N(C(C)=O)c1ccccc1-2 (stereo not given) | nt | nt | nt | i | i | nt
COc1cccc(-c2nc(-c3ccc(NC(=O)Cc4ccccc4OC)cc3)no2)c1 | i | i | i | ? | i | i
Clc1ccccc1OCc1nnc(-c2ccccc2)o1 | ? | 3.5µM | 2.5µM | 11µM | 16µM | i
Cn1c2ccccc2c2cnn(CC(=O)NCCCN3CCCCC3)c(=O)c21 | nt | nt | nt | i | i | nt
COc1cc(C2Nc3ccc4ncccc4c3C3=C2C(=O)CC(C)(C)C3)cc(OC)c1O (stereo not given) | ? | i | i | i | 28µM | i
Cc1ccc(NC(=O)C(=O)NNC(=O)c2cccs2)cc1 | i | i | i | ? | i | i
CCN(CC)CCCCC1CCN(CC(=O)N2c3ccccc3C(=O)Nc3cccnc32)CC1 | nt | nt | nt | nt | i | i
